Values without a mark were called inactive. How the calls were made is not given here.
Biological target: Pantothenate synthetase (Mycobacterium tuberculosis (strain ATCC 25618 / H37Rv)) (UniProt P9WIL5)
Test: Recombinant Mtb pantothenate synthetase (PanC) inhibitors, coupled enzyme, confirmatory (AID 375);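 further: 0% = full reaction with vehicle and 100% = no enzyme background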
Details: coupled enzyme assay; at 10 µM, active compounds read high

Chain of Pantothenate synthetase (Mycobacterium tuberculosis (strain ATCC 25618 / H37Rv)) (P9WIL5 whole entry, looked up): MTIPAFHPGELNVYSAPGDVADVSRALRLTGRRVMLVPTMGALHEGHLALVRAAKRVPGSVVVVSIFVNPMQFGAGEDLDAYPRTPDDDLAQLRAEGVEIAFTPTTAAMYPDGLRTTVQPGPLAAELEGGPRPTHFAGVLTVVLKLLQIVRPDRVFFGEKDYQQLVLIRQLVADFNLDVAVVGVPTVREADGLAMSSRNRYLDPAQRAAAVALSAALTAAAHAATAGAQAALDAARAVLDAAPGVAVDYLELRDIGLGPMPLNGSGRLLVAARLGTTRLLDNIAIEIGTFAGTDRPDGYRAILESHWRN

Compound	inhibition
CN(c1ccccc1)S(=O)(=O)c1ccc(C(=O)OCC(=O)N2CCOCC2)cc1	7%
COc1ccc(CCN2C(=O)CC(N3CCOCC3)C2=O)cc1 (stereo unspecified)	0%
Cc1ccc2c(c1)C(O)(CC(=O)c1ccc3c(c1)OCO3)C(=O)N2 (stereo unspecified)	0%
CCC(=O)N(Cc1cc2c(C)ccc(C)c2[nH]c1=O)C1CCCCC1	0%
Cc1cc(NC(=O)c2ccc3nc(-c4ccccc4)c(-c4ccccc4)nc3c2)no1	0%
COc1cc2c(cc1NC(=O)CN1CCN(S(=O)(=O)c3ccc(F)cc3)CC1)oc1ccccc12	0%
O=C(c1ccc(=O)[nH]c1)N(Cc1ccco1)C1(C(=O)NC2CCCC2)CCCCC1	0%
CC(=O)c1ccc(NS(=O)(=O)c2ccccc2)cc1	0%
Cc1cccc(NC(=O)COc2ccc(Br)cc2)n1	0%
O=C(c1ccccc1Oc1nnnn1-c1ccccc1)N1CCOCC1	0%
Cc1cc(Cl)ccc1OCC(=O)Nn1c(C)ccc1C	0%
Cc1nn(C)c(C)c1CNC(=O)c1cc2n(n1)C(C(F)(F)F)CC(c1cccs1)N2 (stereo unspecified)	7%
O=C(CC1(O)C(=O)Nc2ccccc21)c1ccc2c(c1)OCO2 (stereo unspecified)	0%
CC(=O)Nc1c(O)n(C)c2ccccc12	2%
O=C(OCC#CCSc1nc2ccccc2s1)c1ccco1	3%
CCn1c(=O)c(=O)[nH]c2cc(C(=O)N3CCN(c4ccccc4F)CC3)ccc21	4%
Cc1[nH]c2ccc(F)cc2c(=O)c1SC(F)(F)C(F)C(F)(F)F (stereo unspecified)	1%
CN1CCN(Cc2nc3c(c(=O)[nH]c(=O)n3C)n2CCc2ccccc2)CC1	0%
CC1CCN(CCc2nc3cc(NS(=O)(=O)c4ccc(F)cc4)ccc3n2C)CC1	5%
CCOC(=O)CS(=O)(=O)c1nc(-c2ccccc2)cc(C(F)(F)F)n1	3%
O=C(NCCCN1CCOCC1)C1CC(=O)N(CCc2ccccc2)C1 (stereo unspecified)	4%
Cn1c(=O)c2c(nc(SCCCO)n2Cc2ccccc2Cl)n(C)c1=O	3%
Cc1ccc(Oc2ccc(-c3nc(N)nc(N)n3)cc2)cc1	7%
COc1c2ccoc2nc2c(OC)c(OCC(O)C(C)(C)O)ccc12 (stereo unspecified)	0%
O=C(C1=C(O)C(=O)N(c2ncccn2)C1c1cccc(Cl)c1)c1ccco1 (stereo unspecified)	0%
CCOC(=O)N1CCN(C(=O)c2cnn(-c3ccccc3)c2NC(=O)c2ccccc2F)CC1	0%

Compound	inhibition
CCn1c(=O)c2cc(S(=O)(=O)NCc3ccccc3)ccc2n(CC)c1=O	0%
Cc1cc(NC(=O)COc2cccc(Oc3ccccc3)c2)no1	8%
COCCCNC(=O)Cn1cc2c(n1)CCC(C)C2 (stereo unspecified)	3%
Nc1nonc1C(=O)NCCNCc1cc(Br)ccc1OCc1ccccc1F	0%
O=C(CCSc1nnc(-c2ccncc2)o1)Nc1ccccc1	0%
c1coc(CN(Cc2cccs2)Cc2nnnn2C2CCCCC2)c1	0%
C/C(=C(\C#N)C(=O)NCCCN1CCOCC1)N(C)C	0%
CN(C)c1nc(Oc2ccc(=O)n(C)n2)nc(N2CCOCC2)n1	0%
COC(=O)c1ccc(CSc2nc3ccccc3s2)o1	0%
CCOC(=O)c1cc2c(=O)n3cccc(C)c3nc2n(CC2CCCO2)c1=NC(C)=O (stereo unspecified)	7%
CS(=O)(=O)N(CC(=O)Nc1ccc2c(c1)OCCO2)Cc1ccccc1	2%
COc1ccc(C2CC(c3ccc(Cl)cc3)Nc3nc(NC(=O)c4ccco4)nn32)cc1 (stereo unspecified)	4%
COCCn1c(C)cc(C(=O)COC(=O)c2ccc(N3CCCC3=O)cc2)c1C	2%
Cc1cc(NC(=O)CSc2nc3c(c(=O)n2Cc2ccccc2)SC(C)C3)no1 (stereo unspecified)	0%
COc1ccc2[nH]c(=O)c(CN(Cc3cccs3)Cc3nnnn3C(C)(C)C)cc2c1	0%
CCCN1C2CCCC1CC(NC(=O)Nc1cccc(C(C)=O)c1)C2 (stereo unspecified)	1%
Cc1cccn2c(=O)c3cc(C#N)c(=NC(=O)c4ccncc4)n(Cc4ccco4)c3nc12	0%
Cc1cc(C)cc(C(=O)N2CCC(C(N)=O)CC2)c1	0%
CCNC(=O)CC1C(=O)N(c2ccccc2)C(=O)N1Cc1ccc(OC)cc1 (stereo unspecified)	0%
CCN(CC)C(=O)CN(c1cc(Cl)ccc1OC)S(C)(=O)=O	0%
COC(=O)CN(c1ccc(C)c(Cl)c1)S(C)(=O)=O	0%
O=C(O)c1cccc(S(=O)(=O)N2CCOCC2)c1	2%
COc1cc(C(=O)N2CCC(c3nc(-c4cccnc4)no3)CC2)cc(OC)c1OC	0%
N#CCCN(C(=O)Nc1ccc(Cl)cc1)c1ccccc1	1%
COc1cccc(C(c2nnnn2CCc2ccccc2)N2CCN(c3ccccc3)CC2)c1OC (stereo unspecified)	0%
Cn1c(C(=O)Nc2ccc3c(c2)OCO3)cc2c(=O)n(C)c3ccccc3c21	0%

Compound	inhibition
CCc1c(C(=O)NCCc2ccc(OC)c(OC)c2)[nH]c(C)c1C(C)=O	12%
O=C(Nc1ccccc1)N(Cc1cccnc1)Cc1ccco1	0%
CCCS(=O)(=O)C(=C1Nc2ccccc2N1)S(=O)(=O)CCC	1%
CCOC(=O)c1cc(-c2ccc(N)cc2)sc1N	0%
O=S(=O)(NCCc1ccccc1F)c1cccc(S(=O)(=O)N2CCOCC2)c1	0%
O=C(Nc1ccccc1C(=O)N1CCCCCC1)c1cccc(S(=O)(=O)N2CCOCC2)c1	5%
O=C(COc1ccccc1)Nc1ccc(-c2nnc(-c3ccco3)o2)cc1	2%
O=C(Nc1ccc(F)cc1)N(Cc1ccco1)Cc1cc2cc3c(cc2[nH]c1=O)OCO3	0%
O=C(NCCN1CCCCC1)c1ccc(=O)oc1	7%
COc1ccc(NC(=O)Nc2ccccc2C)c(OC)c1	0%
CN1CCN(C(=O)c2ccc3c(=O)n(CCc4ccccc4)c(=S)[nH]c3c2)CC1	0%
COC(=O)c1ccc(CSc2nc3c(cnn3-c3ccc(F)cc3)c(=O)[nH]2)o1	4%
O=C(NCCN1CCOCC1)c1csc2c1CCCC2	0%
COc1ccc(CNC(=O)CCc2nc(-c3ccccc3F)no2)c(OC)c1	0%
COc1cc(-c2nnc(SCc3c(F)cccc3Cl)o2)cc(OC)c1OC	0%
Cn1nnnc1SCSc1nnnn1C	1%
Cc1nc(NCc2ccco2)c2oc3ccccc3c2n1	4%
CCOC(=O)c1ccc(N(CC(=O)NC2CCCC2)C(=O)CNC(=O)c2ccco2)cc1	6%
COc1cc(-c2nn3c(-c4cccnc4)nnc3s2)cc(OC)c1OC	6%
CCc1[nH]nc2c1C(c1ccncc1)C(C#N)=C(N)O2 (stereo unspecified)	4%
Cc1cc(Nc2ccc(N3CCC(C)CC3)cc2)n2ncnc2n1	0%
Cc1onc(-c2ccccc2Cl)c1C(=O)NCc1cccnc1	0%
Cn1c(=N)n(CC(=O)O)c2ccccc21	9%
CC(=O)Nc1ccc(S(=O)(=O)N2CCN(c3cc(C)nc4ccccc34)CC2)cc1	5%
O=C(NCC1CCCO1)c1cccc(N2C(=O)C3C4C=CC(C4)C3C2=O)c1 (stereo unspecified)	11%
Cn1c(=O)c2c(nc(Br)n2CCSc2ncccn2)n(C)c1=O	9%

Compound	inhibition
O=C1CC(N2CCN(c3ccc(Cl)c(Cl)c3)CC2)C(=O)N1 (stereo unspecified)	0%
Cc1ccc2c(c1)sc1ncc(NC(=O)c3ccccc3)c(=O)n12	2%
COc1ccc(S(=O)(=O)Nc2ccc(Cl)cn2)c(C)c1C	1%
CC(C)NC(=O)CSc1nnc(-c2ccc(C(C)(C)C)cc2)n1C	1%
CCOC(=O)Cc1nnc(NC(=O)c2ncn[nH]2)s1	0%
CCc1ccccc1NC(=O)C(CC)Sc1nc2cc3c(cc2c(=O)n1Cc1ccco1)OCO3 (stereo unspecified)	0%
O=C(c1ccc(Cl)cc1)N1CCCCC(Sc2nnc(-c3ccc4c(c3)OCO4)o2)C1=O (stereo unspecified)	3%
COCCn1nnnc1CN1CCC(Cc2ccccc2)CC1	0%
CCCCCCNC(=O)c1c(N)n(/N=C/c2ccco2)c2nc3ccccc3nc12	5%
COc1cc(Cn2c(-c3nonc3N)nc3ccccc32)ccc1C	0%
COc1ccc(-c2nc(C#N)c(N3CCOCC3)o2)cc1OC	0%
CCCCc1ccc(NC(=O)COCC)cc1	0%
CC(O)Cn1cnc2c1c(=O)n(C)c(=O)n2C (stereo unspecified)	2%
C=CC(O)(C#CCN(CC)CC)c1ccccc1 (stereo unspecified)	3%
COc1ccc(-n2c(Cc3cccn3C)nnc2SCC(=O)NCC2CCCO2)cc1 (stereo unspecified)	11%
CCOC(=O)c1ccccc1NC1CC(=O)N(c2ccccc2C)C1=O (stereo unspecified)	0%
Cc1ccc(-c2nc3cc(NC(=O)C(C)C)ccc3o2)cc1C	0%
O=C(O)c1cccc(CN2C(=O)SC(Nc3ccccc3)C2=O)c1 (stereo unspecified)	4%
O=S(=O)(c1ccccc1)N(Cc1nc(-c2ccccc2)no1)C1CCCCC1	0%
C(#Cc1ccccc1)Cn1nnc2ccccc21	0%
COCCn1c(SCC(=O)N(C(C)C)C(C)C)nnc1-c1cc2ccccc2cc1O	0%
CC(=O)N1C(=O)N(C)C2C1N(C(C)=O)C(=O)N2C (stereo unspecified)	1%
CCc1c(C)nc(N)n2c(SCC(=O)N3CCCc4ccccc43)nnc12	2%

Reference: PubChem BioAssay
